Most compounds without a hit are left out; they make up all but 2.9% or so of the library.
D3 ag = D3 dopamine receptor (human) agonism. AID 652048. 0.58% of 410,000 active. D3R DiscoveRx beta-arrestin cells, luminescence, 90 min. P35462. max activation, %; in the data active = max activation above about 30%
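Cells at 1500/well, incubated overnight, then treated with pinned compounds (dopamine as control) for 90 min at 37 degrees C. DiscoveRx reagent added for 30 - 60 minutes at room temperature; luminescence read.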
B2AR arrestin = beta2AR (human) beta-arrestin recruitment activity; beta-arrestin recruitment to beta2AR, cell-based reporter; P07550; Potency, µM (titrated, usually from 46.1 µM), most hits filed as activators; 0.02% of 330,000 active; active = well fitted activation curve with a large enough effect; inconclusive = small, poorly fitted or top-dose-only effect; also: nearly all actives have a fitted effect of over 65% in size
TSHR antagonist = human thyrotropin receptor antagonism | TSHR-expressing cells, TSH-stimulated cAMP HTRF, 2 h; stronger effect = lower value | 0.2% of 330,000 active | activity change, negative = inhibition, % at 11.5 µM;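 active = activity change below a set negative limit, meaning inhibition stronger than a set level, cut at about -70% in these data; inconclusive = activity change between two set negative limits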
Target sequence (P16473 whole entry, looked up): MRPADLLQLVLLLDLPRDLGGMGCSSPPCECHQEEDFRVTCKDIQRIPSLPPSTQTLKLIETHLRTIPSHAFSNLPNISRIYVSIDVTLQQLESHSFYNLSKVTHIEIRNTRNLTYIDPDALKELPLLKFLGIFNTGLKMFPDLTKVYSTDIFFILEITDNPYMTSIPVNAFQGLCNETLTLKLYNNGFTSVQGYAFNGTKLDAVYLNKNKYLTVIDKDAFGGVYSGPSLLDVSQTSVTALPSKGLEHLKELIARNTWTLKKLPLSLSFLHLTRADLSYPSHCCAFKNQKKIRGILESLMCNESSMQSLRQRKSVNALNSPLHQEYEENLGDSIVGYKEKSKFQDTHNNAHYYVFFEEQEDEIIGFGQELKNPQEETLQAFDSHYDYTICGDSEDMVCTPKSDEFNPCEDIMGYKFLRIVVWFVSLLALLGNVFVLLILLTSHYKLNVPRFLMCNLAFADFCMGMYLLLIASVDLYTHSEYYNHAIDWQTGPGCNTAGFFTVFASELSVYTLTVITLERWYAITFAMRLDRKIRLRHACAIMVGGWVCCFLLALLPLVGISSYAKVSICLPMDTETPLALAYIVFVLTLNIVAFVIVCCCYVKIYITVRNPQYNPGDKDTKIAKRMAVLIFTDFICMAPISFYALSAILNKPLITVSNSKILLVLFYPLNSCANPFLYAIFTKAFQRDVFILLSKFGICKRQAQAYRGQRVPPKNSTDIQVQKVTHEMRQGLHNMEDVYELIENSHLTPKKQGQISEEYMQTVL
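Competitive HTRF cAMP read-out (cryptate anti-cAMP antibody, cAMP-d2; 30 min, room temperature) in freshly harvested TSHR cells. Compounds added before TSH at EC80 (4nM final), followed by 2 hours' incubation at 37 deg C.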
D3 antag = D3 dopamine receptor (human) antagonism | D3R cells, DiscoveRx beta-arrestin luminescence, antagonist mode; stronger effect = lower value | max response, negative = inhibition, % | 2.5% of 360,000 active; in the data active = max response below about -50%; inconclusive = no clear call, values can overlap the other calls
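Cells plated overnight at 1500 cells/well, then exposed to library compounds with dopamine controls for 90 minutes at 37 degrees C. DiscoveRx reagent added for 30–60 minutes at room temperature; luminescence read, quantitative HTS format.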
Hits are given with their value; – = inactive; ? = inconclusive; · = no result shown.

SMILES | D3 ag | B2AR arrestin | TSHR antagonist | D3 antag
COc1ccccc1N1CCN(C(=O)C(CC(C)C)NC(=O)C2CCCCC2)CC1 (stereo not given) | – | – | – | –
CCOC(=O)c1c(/N=C/c2cc([N+](=O)[O-])ccc2O)sc(C)c1C | – | – | – | –
CC(C)Cn1c(=O)c2ccccc2n2c(CCC(=O)Nc3cccc(Cl)c3)nnc12 | – | · | · | ·
CCOc1cccc(CN2CCN(c3cccc(C(F)(F)F)c3)CC2)c1O | – | – | – | -95.8
Nc1nc(N=Nc2ccc(O)cc2)cc(=O)[nH]1 | – | · | · | -90
NC(Cc1ccc(F)cc1)c1csc(Nc2cc(Oc3ccccc3)ncn2)n1 (stereo not given) | – | · | · | –
O=C(CNC1CCCCCC1)Nc1ccccc1N1CCCCC1 | – | – | · | -64
CC(=O)c1ccc(NC(=O)CCNS(=O)(=O)c2cccc3nonc23)cc1 | – | – | – | –
C(=C\c1ccccc1)/CN1CCN(C(c2nnnn2Cc2ccccc2)C2CC2)CC1 (stereo not given) | – | · | · | -61.7
COc1ccccc1NC(=O)c1nc(S(=O)(=O)Cc2ccccc2)ncc1Cl | – | – | -78 | -89
COc1cc(/C=N/NC(=O)c2cccnc2)ccc1OS(=O)(=O)c1ccc(C)cc1 | – | – | – | –
C[C@H](O)[C@@H]1CN2CCc3c([nH]c4ccccc34)[C@@H]2C[C@@H]1N(C)C(=O)Nc1cccc2ccccc12 | – | · | · | -58.0
COCC(C)NC(=O)CCS(=O)(=O)c1nc(-c2ccc(OC)cc2)cc(C(F)(F)F)n1 (stereo not given) | – | – | – | -86.9
O=C(O)CCc1[nH]c2ccccc2c1Sc1ccccc1 | – | – | – | -67.0
COc1ccc(COCC(O)CN2CC(C)OC(C)C2)cc1OC (stereo not given) | – | – | – | -154.0
O=C(O)c1[nH]n(-c2ccc(S(=O)(=O)O)cc2)c(=O)c1N=Nc1ccc(S(=O)(=O)O)cc1 | – | · | · | ·
CCOc1ccc(NC(=O)Cn2cc(S(=O)(=O)NC)c(S(=O)(=O)NC)c2)cc1 | – | · | · | ·
CC(C)(C)n1nnnc1C(c1cccs1)N1CCN(Cc2ccccc2)CC1 (stereo not given) | – | – | · | –
CCOc1ccc(NC(=O)CSc2nc3ccccc3c(=O)n2CCC(=O)NC2CCCCC2)cc1 | – | · | · | ·
O=[N+]([O-])c1ccc(OCCCCCN2CCOCC2)cc1 | – | – | – | –
Cc1ccc(S(=O)(=O)NNC(=O)C2CCN(Cc3ccccc3)CC2)cc1 | – | – | – | -63.0
Cc1ccc(Cl)cc1-c1cc(C(=O)NCC2CCCCC2)[nH]n1 | – | · | · | -69.9
COc1cc2nc(NCCC(C)C)n3nc(-c4ccccc4)nc3c2cc1OC | – | · | · | ·
CCC1Oc2ccccc2N(CC(=O)NCCN2CCc3ccccc3C2)C1=O (stereo not given) | – | – | – | -53
O=C(O)CC(C(=O)OC1CCCCC1)N1CCOCC1 (stereo not given) | – | – | – | -92
SMILES | D3 ag | B2AR arrestin | TSHR antagonist | D3 antag
CSc1ccc(C2C(C#N)=C(N)Oc3c2ccc(=O)c2c(C)oc(C)c32)cc1 (stereo not given) | – | – | – | -51
O=C(CCN1C(=O)COc2ccccc21)NCCN1CCN(c2ccccc2F)CC1 | – | – | – | -64
O=C(Nc1ccccc1C(=O)N1CCN(c2cccc(Cl)c2)CC1)C1=CSCCO1 | – | – | -132 | –
O=C(NCc1ccc2c(c1)OCO2)c1c(-c2ccccc2)sc2ccccc12 | 67.3 | – | – | –
CCN1C(=O)/C(=C/N(C(C)=O)c2ccccc2)N(c2ccccc2)C1=S | – | – | – | -81
CCc1nnc(NC(=O)c2ccc(S(=O)(=O)N(CC(C)C)CC(C)C)cc2)o1 | – | – | – | -107
CCc1n[nH]c(=S)n1/N=C/c1cccc2ccccc12 | – | – | – | –
COc1ccc(NC(=O)c2cc(C3CCCCN3C(=O)C3CC3)on2)c(C)c1 (stereo not given) | – | · | · | -111
O=C(Nc1ccccc1-c1ccccc1)NC1CC2CCCC(C1)N2Cc1ccc(F)cc1 (stereo not given) | – | – | – | -101
Cc1ccc(N(C)S(=O)(=O)c2nnc(NC(=O)c3ccco3)s2)cc1 | – | – | – | ?
O=C(Cn1ncc(Cl)c(Cl)c1=O)c1ccc(Cl)cc1 | – | – | – | -55.0
CCOC(=O)C1=C(Cc2ccc(C)cc2)C(=O)c2ccccc2C1=O | · | – | – | ·
O=C(c1ccc(F)cc1)C1CCN(Cc2ccccc2)CC1 | – | · | · | -86.2
CN(Cc1ccccc1)C(=O)C1CCCN(Cc2ccc(Cl)cc2)C1 (stereo not given) | – | – | – | -67.7
CC(C)c1cccc(-c2csc(C(C)(O)c3ccncc3)n2)c1 (stereo not given) | – | · | · | –
Cc1ccc(C(=O)c2cc3ccccc3o2)cc1[N+](=O)[O-] | – | – | – | ?
CC1(C)Cc2cccc(C(=O)NC3CCN(Cc4ccccc4)CC3)c2O1 | – | – | – | -77
COC(=O)CC1=C(C(=O)OC)C(c2cccs2)C(C#N)=C(N)O1 (stereo not given) | – | – | – | -76.9
COc1ccc(-c2[nH]c(-c3ccc(Cl)cc3)nc2SCC(=O)NCC2CCCO2)cc1 (stereo not given) | – | · | · | ·
O=C(CSc1nc2ccccc2nc1Cc1ccccc1)N1CCc2ccccc21 | – | · | · | ·
CCOc1cccc(C(=O)N(Cc2ccc(F)cc2)Cc2ccco2)c1 | – | · | · | ·
O=C(NCCCN1CCc2ccccc2C1)C1CCN(S(=O)(=O)N2CCCC2)CC1 | – | – | – | -79.8
OC(C#CCN1CCCCC1)c1ccccc1 (stereo not given) | – | – | – | -50.6
CN(C)S(=O)(=O)N(CC(=O)Nc1ccccc1)c1ccccc1 | – | – | – | -54
O=C1/C(=C/c2ccncc2)CCC/C1=C\c1ccncc1 | – | – | – | -60.5
SMILES | D3 ag | B2AR arrestin | TSHR antagonist | D3 antag
Cc1ccc(C)c(N2CCN(CCCNC(=O)Cn3cc4c(n3)CCC(C)C4)CC2)c1 (stereo not given) | – | – | – | -60
CCOc1cc(C(=O)OCc2cc(=O)n3nc(CC)sc3n2)cc(OCC)c1OCC | – | · | · | ·
CCN(CC)CCNC(=O)c1ccc(NC(=O)Cc2ccc(OC)c(S(=O)(=O)N3CCOCC3)c2)cc1 | – | · | · | –
OC(CN1CCN(c2ccccn2)CC1)Cn1c2ccc(Cl)cc2c2cc(Cl)ccc21 (stereo not given) | 45.3 | – | – | –
Fc1cccc(Cl)c1C1Nc2cccc3cccc(c23)N1 | – | ? | – | –
CCOc1cc2[nH]c(=S)n(CCCN3CCOCC3)c(=O)c2cc1OCC | – | – | – | -71

Compound activity: PubChem, National Center for Advancing Translational Sciences (NCATS)
